Results reported in ChEMBL document CHEMBL3988442, “University of Dundee, Small-Polar-MMV Screening Library” (2021).
Out of some 48,000 compounds screened, about 13,000 (27%) showed an effect of 50% or more. This is one part of the list.

system: Wolbachia pipientis; assay: Anti-Wolbachia Cell-Based Screen; format: functional; design: scale not given: in the data most compounds retested in dose-response had high values; conditions: 5 µM

Row | Structure (SMILES) | Percent Effect [%]
1 | CC(C)=CCCC(C)CN1CCC(n2cc(CO)nn2)CC1 (stereo not drawn) | -18.32
2 | CN(C(=O)c1ccc(OCC(F)F)nc1)c1ccc2c(c1)CCO2 | 2.001
3 | CC(c1nc(C2CC2)no1)N1CCN(Cc2ccsc2)CC1 (stereo not drawn) | 3.758
4 | O=C(NC1CC1)[C@H]1CC[C@@H]2[C@@H](CCN2Cc2ccsc2)O1 | -0.273
5 | Cc1cc(NC(=O)N2CCN(C)CC2C)n(CCC#N)n1 (stereo not drawn) | -16.44
6 | Cn1cnc(S(=O)(=O)NCCCN2CCOCC2)c1Cl | -0.729
7 | O=S(=O)(c1ccc(F)cc1)N1CCCCC1c1cc[nH]n1 (stereo not drawn) | 93.21
8 | O=C(OCc1ccccc1)C1CCCN1Cc1nc(C2CC2)no1 (stereo not drawn) | 13.28
9 | CCc1nn(C)c(Cl)c1CN1CCN(c2nc(C(N)=O)cs2)CC1 | 12.42
10 | Cn1cc(C2CC(=O)NC23CCN(C(=O)Cc2ccccn2)CC3)cn1.O=C(O)C(F)(F)F (stereo not drawn) | 105.4
11 | CC1CN(CC(=O)Nc2cccnc2)CCN1c1nccs1 (stereo not drawn) | 0.898
12 | O=C(O)C(F)(F)F.O=C(O)C(F)(F)F.c1ccc(OCc2nnc3n2CCN(Cc2ccco2)C3)nc1 | 6.411
13 | O=C1OCCN1CC(=O)N1C[C@H]2CC[C@@H]1CN(C(=O)c1ccccn1)C2 | -8.504
14 | Cc1n[nH]cc1CNC(=O)Nc1cccc(OCC(F)(F)F)c1 | -23.93
15 | Cc1cccc(C(=O)N(C)C2CCN(c3ccccn3)CC2)c1C | 141.7
16 | Cc1cccc(C(C)NCC2CCS(=O)(=O)CC2)c1 (stereo not drawn) | -4.903
17 | Cc1n[nH]c(C(=O)N2CCCC(C)CC2)c1Br (stereo not drawn) | 10.78
18 | O=C(O)C(F)(F)F.O=C(c1cscn1)N1CCO[C@H]2[C@@H](Oc3ccccn3)CC[C@@H]21 | -13.1
19 | COc1ccccc1-c1ncc(CN2C[C@@H](N(C)C)[C@H](C(C)C)C2)s1 | -33.52
20 | Cc1noc(C(C)C)c1C(=O)NCC1CCCN1Cc1ccccc1 (stereo not drawn) | -8.242
21 | OCC(O)CSCc1ccc(Cl)cc1Cl (stereo not drawn) | -1.817

Row | Structure (SMILES) | Percent Effect [%]
22 | CN(CC(=O)NCC(O)c1cccc(F)c1)C(=O)OC(C)(C)C (stereo not drawn) | 1.189
23 | Cc1noc([C@@H]2C[C@H](NC(=O)Nc3ccccc3)CN2C)n1 | 1.901
24 | c1cnn(CCN2CCOC(Cn3cccn3)C2)c1 (stereo not drawn) | 108.3
25 | CC(C)OCc1ncn2c1CN(CCO)CCC2.O=C(O)C(F)(F)F | -4.222
26 | CCC(NC(=O)c1nn(C)cc1C(=O)O)c1ccc(C)cc1 (stereo not drawn) | 104.3
27 | c1cnc2c(c1)nc1n2[C@@H](CNC2CCOCC2)COC1 | -0.09884
28 | Cc1cnn(CCNCC(=O)Nc2ccc(Br)cn2)c1 | -4.986
29 | CN(C)[C@H]1CN(C(=O)c2ccc3sc4c(c3c2)CCNC4=O)C[C@@H]1O | 13.68
30 | COc1ccc(CNC(=O)Nc2ccc(=O)n(C)c2)cc1 | -2.437
31 | COCC1CN(Cc2ccc(C)o2)Cc2ncn(CC3CC3)c21 (stereo not drawn) | 4.542
32 | Cc1csc2c(N3CCC(NCCc4ccnn4C)CC3)ncnc12 | 1.51
33 | COc1cc(Br)c(CNC(C)c2nnc3n2CCC3)cc1OC (stereo not drawn) | 2.226
34 | Cc1csc(CN2CCC3(CC2)COC(COc2ccccn2)C3)n1 (stereo not drawn) | 106.5
35 | Cc1nccn1[C@@H]1CC[C@@H](NC(=O)CCCn2cccn2)[C@H]1O | 100.2
36 | CC1c2ncc(Cn3cccn3)n2CCN1S(C)(=O)=O.O=C(O)C(F)(F)F (stereo not drawn) | 89.72
37 | C[S+]([O-])c1nncn1CC(=O)c1cccc(C(F)(F)F)c1 (stereo not drawn) | -15.18
38 | COCCN1CCC(NCc2c(F)cccc2F)C1 (stereo not drawn) | 93.26
39 | CN(C)C[C@@H]1CN(C(=O)Cc2cccc(O)c2)C[C@@H]1CO | -7.089
40 | COc1cc(Cl)c(C)cc1-n1nnc(C(=O)O)c1-c1ccncc1 | -11.88
41 | Cc1cnn(CCNCC(O)COc2c(C)ccc(C)c2C)c1 (stereo not drawn) | -3.427
42 | CS(=O)(=O)c1ccc(OCCNCc2ccc(F)cc2F)cc1 | -10.65

Row | Structure (SMILES) | Percent Effect [%]
43 | CC(c1ccc(Cl)cc1)N1CCN(CCS(N)(=O)=O)CC1 (stereo not drawn) | -4.709
44 | COc1ncnc2c1CCN(CC1CCOC1)CC2 (stereo not drawn) | -41.04
45 | O=C(O)c1ccccc1-c1ccc(CN2CCOCC2)cn1 | 106.2
46 | COc1cccc(S(=O)(=O)NC(=O)CC2CCCC2)c1 | 9.946
47 | COC1CC2(CCN(Cc3nccn3C)CC2)C1.O=C(O)C(F)(F)F | 5.077
48 | CN(C)C[C@@H]1CN(C(=O)c2cc(S(N)(=O)=O)ccc2F)C[C@@H]1CO | 8.109
49 | CCc1cc(C(=O)N2CCCC(c3[nH]ncc3S(C)(=O)=O)C2)no1 (stereo not drawn) | 122.4
50 | O=C(c1ccccc1OCC1CC1)N1CCCC1Cn1cccn1 (stereo not drawn) | 15.75
51 | O=C(c1ccco1)N1Cc2cnn(CC3CC3)c2C(COCC2CC2)C1 (stereo not drawn) | 105.1
52 | CO[C@H]1CC[C@H]2[C@H]1OCCN2C(=O)CCOc1ccccc1 | 104.1
53 | COCC(=O)NCc1cccc(OCCN(C)C2CCOCC2)c1 | -0.3867
54 | Cl.O=C(C1CC1)N1CCc2ccccc2C12CCNCC2 | 85.13
55 | CCn1nc(C(=O)N2CCCC2c2noc(C3CC3)n2)ccc1=O (stereo not drawn) | -10.37
56 | O=C(NCc1ccco1)N1CCCCC1c1nc(C2CC2)no1 (stereo not drawn) | 74.85
57 | O=C(C1CN(CC2CCOCC2)CC12CCOCC2)N1CCOCC1.O=C(O)C(F)(F)F (stereo not drawn) | 5.554
58 | Cc1ncc(CN2CC[C@@](C)(O)[C@H](Oc3cccc(F)c3)C2)cn1 | 104.1
59 | CC(C)c1nnc(CNC2CCCN(Cc3noc(C4CC4)n3)C2)o1 (stereo not drawn) | 144.7
60 | CC(c1cccnc1)N1CCN(C(=O)NCc2cnn(C)c2)CC1 (stereo not drawn) | -9.128
61 | COc1ccc(NC(=O)N2CCCC(CO)C2)c(C)c1 (stereo not drawn) | -14.28
62 | COc1ccccc1CN1C(=O)O[C@@H]2CN(c3nc(C)cc(C)n3)C[C@@H]21 | -8.092
63 | CC1=N[C@@]2(CC[C@@H]3CN(Cc4ccccc4F)C[C@@H]32)C(=O)N1CC1CC1.O=C(O)C(F)(F)F | -0.009519
